Experimental data published in PubChem BioAssay AID1778 (Sanford-Burnham Center for Chemical Genomics, 2009).
Several values for one entry are separate records, joined by “and”; a condition that tells them apart may be missing. Identical values can stand only once. Out of some 290,000 compounds screened, about 260 (0.09%) were called active. This is one part of a sample in which actives are shown more often than they occur. Measured potencies and affinities stand elsewhere. Unmarked numbers belong to inactive results. No stated cut-off is given here; in the data, active means inhibition above about 50%; inactive means the rest.

biological target: Kappa-type opioid receptor (Homo sapiens) (UniProt P41145); experiment: KOR antagonists, beta-arrestin recruitment, cell-based, luminescence, uHTS (AID 1778); conditions: antagonist mode, hits give high values; at 10 µM unless noted
Sequence (P41145 whole entry, looked up): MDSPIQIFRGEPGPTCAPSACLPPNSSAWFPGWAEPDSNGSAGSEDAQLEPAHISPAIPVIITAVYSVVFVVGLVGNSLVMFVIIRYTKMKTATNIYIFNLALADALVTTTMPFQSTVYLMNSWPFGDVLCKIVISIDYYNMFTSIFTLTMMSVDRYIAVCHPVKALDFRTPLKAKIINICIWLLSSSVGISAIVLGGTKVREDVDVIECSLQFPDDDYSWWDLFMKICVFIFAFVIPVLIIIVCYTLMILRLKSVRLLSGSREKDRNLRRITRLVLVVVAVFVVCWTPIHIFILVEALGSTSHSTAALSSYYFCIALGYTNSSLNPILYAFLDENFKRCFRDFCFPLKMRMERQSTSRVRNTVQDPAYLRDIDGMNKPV

SMILES	inhibition
CCOC(=O)c1cnn(-c2nc3sc4c(c3c(=O)[nH]2)CCCC4)c1N	75% (active)
CCCC1=C(C(=O)OCC)C(c2c(C)nn(-c3ccccc3)c2Cl)C(C#N)=C(N)O1 (configuration not stated)	-61.5%
COc1ccc(CCC(N)=O)cc1OC	-31.9%
Oc1ccc2ccccc2c1N=Nc1ccc(F)cc1	6.7% and 41.7%
C/C(=N\NC(N)=S)c1ccccc1	11.9%
CC(CCc1ccccc1)NC(=O)c1ccc(NC(=O)c2ccc(Cl)cc2Cl)cc1 (configuration not stated)	26.3%
CCCCCC(=O)N/N=C(\C)c1ccccn1	10.5%
Cc1ccc(Cc2cnc(N3C(=N)SC(c4ccccc4)C3=O)s2)cc1 (configuration not stated)	37.3%
CC(=O)Oc1ccc(C23CC4CC(CC(C4)C2)C3)cc1C(=O)O	-9%
Cc1cc(C)cc(NC(=O)c2ccc3c(c2)CCN3S(C)(=O)=O)c1	-4.2%
Cc1[nH]nc2c1C(c1ccccc1F)CC(=O)N2 (configuration not stated)	-21.3%
CCN(c1ccccc1)S(=O)(=O)c1ccc(NC(=O)c2nc(S(C)(=O)=O)ncc2Cl)cc1	38.4%
Cc1c(C(C)(C)C)s/c(=N/S(=O)(=O)c2ccccc2)n1C	1.7%
COc1ccc(C(=O)N/N=C(\C)CC(=O)Nc2ccccn2)cc1OC	3.4%
Cc1cccc(NS(=O)(=O)c2ccccc2)n1	12.4%
O=C(c1ccc(CS(=O)(=O)c2ccc(Br)cc2)o1)N1CCN(c2ccc(F)cc2)CC1	3.6%
Nc1c2c(nc3sc4c(c13)CCCCC4)CCCCC2	-28.2%
O=C(N/N=C/c1ccc2ncccc2c1)c1cc(-c2cccs2)nc2ccccc12	28.4%
O=C(Nc1cccc(F)c1)N1CC=C(n2c(=O)[nH]c3ccccc32)CC1	46.2%
O=C(OCC(=O)c1ccc(Cl)s1)c1ccccn1	34%
C/C(=N\NC(=O)COc1ccccc1-c1ccccc1)c1cccnc1	-42.8%
CN(CC(=O)Nc1cccnc1)S(=O)(=O)c1cc(Cl)ccc1Cl	4.2%
O=C(N/N=C/c1ccccn1)c1ccc(NC(=O)c2cccc([N+](=O)[O-])c2)cc1	-28.7%

SMILES	inhibition
COc1ccc(NC(=O)C2CC(=O)N(c3ccccc3C)C2)c(OC)c1 (configuration not stated)	-5%
Cc1ccccc1Cn1c(=O)n(-c2ccccc2)c(=O)c2ccc(C(=O)NCc3ccco3)cc21	20.6%
Cc1ccc(Cc2cnc(NC(=O)c3cccs3)s2)cc1	-17.2%
O=C(c1ccccn1)N1CCN(c2cccc(C(F)(F)F)c2)CC1	-1.3%
CCc1ccc(CN2CCC(C(=O)Nc3cccc(-c4nnc(C)s4)c3)CC2)o1	-24.6%
CN(Cc1ccccc1)c1ccc(C(CC(N)=O)NC(=O)c2ccccc2)cc1[N+](=O)[O-] (configuration not stated)	-1.2% [at 20 µM]
Cc1cccc(Cc2cnc(NC(=O)c3ccc(C)o3)s2)c1	-9.9%
Fc1ccccc1-c1nc(-c2cnccc2C(F)(F)F)no1	11.7%
CCOc1ccccc1C(=O)NC1CC2CCCC(C1)N2Cc1ccccc1 (configuration not stated)	5.8%
Oc1[nH]c2ccccc2c1N=NC(=S)N1CCOCC1	63.2% (active)
O=C(NCC1CCCO1)C(c1ccc(F)cc1)N(Cc1ccc2c(c1)OCO2)C(=O)c1ccc(CN2CCOCC2)o1 (configuration not stated)	-17.9% [at 20 µM]
Cc1ccc(C)c(N=Nc2ccc(O)c3ncccc23)c1	60.4% (active)
O=S(=O)(O)c1cccc2c(N=Nc3ccc(O)c4ncccc34)cccc12	-7.2%
COc1cccc(CNC(=O)C2CCC(CNS(=O)(=O)c3cccc4cccnc34)CC2)c1 (configuration not stated)	27.1%
COc1cc(OC)cc(C(=O)NCC(=O)OCc2cc(=O)oc3cc(OC)ccc23)c1	9.7%
Cc1ccc(/C=C2\SC(=S)N(c3cccnc3)C2=O)cc1	-11.9%
CC1=C(C(=O)Nc2ccccc2C)C(c2ccccc2)NC(=O)N1 (configuration not stated)	-32.2%
Clc1ccc(SCc2cn3cccnc3n2)cc1	-15.8%
COC(=O)c1c(NC(=O)/C=C/C(=O)O)sc(Cc2ccccc2)c1C	14.3%
CC(/C=N/n1c(-c2ccc(Cl)cc2)n[nH]c1=S)=C\c1ccco1	-13.3%
O=C1c2ccccc2C(=O)N1c1ncc(Cc2ccc(Cl)cc2)s1	-50.6%
CC(=O)N1N=C(c2ccccc2)CC1c1cccc([N+](=O)[O-])c1 (configuration not stated)	-7% [at 20 µM]
Cn1cnnc1SCC(=O)Nc1ccc(OC(F)F)cc1	-3.3%

SMILES	inhibition
COc1ccc(N=Nc2ccc3ccccc3c2)c(O)c1	-6.2% [at 20 µM]
O=C(CCCCCN1C(=O)c2ccccc2C1=O)Oc1ccc2c3c(c(=O)oc2c1)CCC3	-61.9%
CC(=O)c1cc2c(ccc3ccccc32)oc1=O	-8.6%
Oc1csc(Cc2nc(-c3ccc(Br)cc3)cs2)n1	8.7%
COc1ccc(C[C@H]2CN3C(=NC[C@@H]3Cc3ccc(O)cc3)N2C[C@H](C)NC(=O)c2ccc(C)c(Br)c2)cc1	15.3%
COc1ccc(NC(=O)/C(Cl)=C(/Cl)S(=O)(=O)Cc2ccc(C)cc2)cn1	47.9%
CC(C)N(C(=O)COC(=O)c1ccccc1C(=O)c1ccc(Cl)c([N+](=O)[O-])c1)C(C)C	24.3%
CCOc1ccc(C(=O)/C=C/Nc2ccc(S(=O)(=O)Nc3onc(C)c3C)cc2)cc1	-11%
CN(C)CCCNC(=S)NCCNc1nc2cc3c(cc2cc1C#N)OCO3	0.9%
COc1ccc(C2=NN(C(=O)c3cccs3)C(c3ccccc3OC)C2)cc1OC (configuration not stated)	3.2%
CS(=O)(=O)c1ccc2nc(NC(=O)c3ccc(Cl)cc3)sc2c1	-55% [at 20 µM]
Cc1ccc2oc(Nc3nc(C)c(C)c(C)n3)nc2c1	6.8%
Cc1ccc(S(=O)(=O)Nc2cccc3ncccc23)cc1	14.1%
O=C(c1cccs1)N(C(=O)c1cccs1)c1ccc(Br)cn1	-21.5%
O=C(Nc1cccc(C(=O)O)c1)/C(=C\c1ccccc1)NC(=O)c1cccc2ccccc12	-20.3% [at 20 µM]
O=C(NC(=S)N1CCN(c2ccc(C(F)(F)F)cc2[N+](=O)[O-])CC1)c1cccs1	6.2%
CCOc1ccc(C(=O)NCC(=O)OCC(=O)N2CCCCC2)cc1	-18.2%
COc1ccc(S(=O)(=O)N2CCN(C(=O)COc3ccc(C)c(C)c3)CC2)cc1OC	-25.1%
CC(=O)NC(Cc1cc(C)ccc1C)C(=O)N1CCN(C(=O)c2ccc([N+](=O)[O-])cc2)CC1 (configuration not stated)	-2.4%
COc1ccccc1-c1ccc(Nc2cccc(C(F)(F)F)c2)nn1	-2.2%
O=C(CCN1CCN(c2ccccc2)CC1)Nc1nccs1	11.6%
COc1cccc(N2C(=O)CC(N3CCN(c4ccc([N+](=O)[O-])cc4)CC3)C2=O)c1 (configuration not stated)	-48.1% [at 20 µM]
CNc1ncnc(Sc2ccc(Cl)cc2)c1[N+](=O)[O-]	8.9%

SMILES	inhibition
Cc1ccc(S(=O)(=O)Nc2ccnc3ccccc23)cc1	6.9%
Cc1c(C(=O)O)[nH]c2c1C(=O)CC(c1ccc(C(C)(C)C)cc1)C2 (configuration not stated)	14.6%
O=S(=O)(Nc1cccc2ccccc12)c1cccs1	2.3%
CCc1cc2c(=O)[nH]c(Cc3ccccc3)nc2s1	-15.3%
CCCCC(C(=O)OCC)C(N)Cc1ccc(F)cc1 (configuration not stated)	65.2% (active)
COc1cccc2sc(Nc3nc(-c4cc5ccccc5oc4=O)cs3)nc12	-2.1%
COc1ccc(NC(=S)NC(NC(=O)c2cccc3ccccc23)C(Cl)(Cl)Cl)c([N+](=O)[O-])c1 (configuration not stated)	-86.5%
COc1ccc(NC(=O)/C(Cl)=C(/Cl)S(=O)Cc2ccc(Cl)cc2)cn1 (configuration not stated)	48.8%
CC/C(C)=N/Oc1nc(C)cc(C)n1	-35.7%
CCOC(=O)c1nn(-c2ccccc2C)c2nc(CC(C)C)c(C#N)c(=O)n12	-35.8%
O=C1/C(=C/c2ccco2)SC(=S)N1c1cccnc1	-2.4%
Nc1cc(=O)[nH]c(SCC(=O)Nc2cc([N+](=O)[O-])ccc2Cl)n1	15.1%
COc1ccc(OC)c(N2C(N)=C(C#N)C(c3ccc(OC)c(O)c3)C3=C2CC(C)(C)CC3=O)c1 (configuration not stated)	16.3%
Cc1nc(NC(=O)CSC2=NCCS2)sc1C(=O)N(C)C	-22.6%
O=C(c1ccccc1)c1ccc(Sc2ccc([N+](=O)[O-])cc2)cc1	10.8%
COc1cc(C(=O)N/N=C(\C)c2ccccn2)cc(OC)c1OC	-6.4%
CCOC(=O)c1[nH]c(C)c(C(=O)OCc2c(C)noc2C)c1C	-46%
Nc1nc(NC(=O)c2cccs2)nn1-c1ccccc1	-23%
CCS(=O)(=O)c1ccc(N=Nc2ccc(O)c3ncccc23)c(OC)c1	14%
O=C(COc1ccc2c(C(F)(F)F)cc(=O)oc2c1)NCc1cccs1	-40.4%
Cc1ccc(C(=O)Sc2cccccc2=O)cc1	88.3% (active)
CSC(=S)N/N=C(\C)c1ccc(Br)cc1	46.1%
C/C(=N/NC(=O)c1ccccn1)c1ccncc1	-12.4%
